# HT1080NT lethal – kills 2HG-producing HT-1080-NT fibrosarcoma cells; HT-1080-NT fibrosarcoma viability, CellTiter-Glo ATP luminescence, 48 h; 360,000 compounds, 1.6% hits; Potency, µM (top dose mostly 46.1 µM), inactives show at the top dose activity, negative = less viability, most hits filed as cytotoxic; AID 686970;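 further: NT is the 2HG producing partner of a matched IDH1 knockdown line; potency means the concentration at half of the fitted maximal effect; 0% = DMSO-treated cells and -100% = media-only wells without cells; nearly all actives have a fitted effect of over 55% in size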
#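 750 cells/well, RPMI + 5% FBS; 2 h settle, compound pin-transfer, 48 h at 37 degrees C. CellTiter-Glo 10 min RT, luminescence. Normalized to DMSO and media-only wells.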
# IL1B secr inh – inflammasome signaling inhibition, IL-1 beta readout | THP-1 LPS/ATP IL-1B secretion, AlphaLISA, 16 h; active compounds read low | activity change, % at 57.5 µM | 360,000 compounds, 4.7% hits; in the data active means activity change below about -50%; inconclusive means mostly about -30% to -49%
#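 THP-1 cells pretreated 1 hr with compounds (up to 57.5 uM final), then stimulated with LPS (250 ng/mL final) plus ATP (1.25 mM final); secreted IL-1B measured by AlphaLISA after 16 hr, decreased signal indicating inhibition.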
# TDP1 cell CPT – growth inhibition of DT40 Tdp1-/-;hTDP1 cells with camptothecin (screen for TDP1 inhibitors); 420,000 compounds, 12% hits; chicken DT40 Tdp1-/-;hTDP1 cells + 20 nM CPT, ATP luminescence, 48 h; Potency, µM (doses to about 46.2 µM), inactives show top-dose activity change, negative = growth inhibition, actives largely listed as inhibitors; AID 686979; further: potency means the concentration at half of the fitted maximal effect; nearly all actives have a fitted effect of over 55% in size
#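 Chicken DT40 Tdp1-/- cells stably complemented with human TDP1 were seeded at 400 cells/well in medium containing 20 nM camptothecin, exposed to pin-transferred compounds, and grown at 37 °C for at least 48 hr. Viability was read as ATP luminescence.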
# TDP1 cell noCPT – qHTS for Inhibitors of human tyrosyl-DNA phosphodiesterase 1 (TDP1): qHTS in cells in absence of CPT; DT40 Tdp1-/- hTDP1 cells, no CPT, ATP luminescence, 48 h; Potency, µM (titrated, usually from 46.2 µM), for inactives: at the highest dose activity change, negative = growth inhibition, most hits filed as inhibitors; 420,000 compounds, 15% hits; AID 686978, 2013; further: potency means the concentration at half of the fitted maximal effect; nearly all actives have a fitted effect of over 55% in size
#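 Chicken DT40 Tdp1-/- cells complemented with human TDP1, screened without camptothecin (DMSO vehicle only), 400 cells/well. Compounds pin-transferred, cells incubated at 37 °C for at least 48 hr. Growth read as ATP-dependent luminescence (CellTiter-Glo, 30 min at RT).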
# HT1080 IDH1KD tx – HT-1080 IDH1 knockdown cell toxicity (counter line) | HT-1080 IDH1 knockdown viability, ATP luminescence, 48 h | Potency, µM (series often up to 46.1 µM), inactives show at the top dose activity, negative = toxicity, most hits filed as cytotoxic | 360,000 compounds, 2% hits | AID 686971;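 further: potency means the concentration at half of the fitted maximal effect; 0% = DMSO wells and -100% = cell-free medium wells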
#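 Knockdown cells (IDH1KD HT-1080) received compounds 2 h after plating at 750 cells/well and were kept 48 h at 37 °C in 5% FBS RPMI. A CellTiter-Glo luminescence read gave % activity for curve fitting.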
# 12-LOX inh – blocks human arachidonate 12S-lipoxygenase | P18054 | purified 12hLO, xylenol orange hydroperoxide absorbance | Potency, µM (series often up to 108 µM), for inactives: top-dose activity change, negative = inhibition, usual class: inhibitors | 580,000 compounds, 1.1% hits | AID 1671190; further: potency means the concentration at half of the fitted maximal effect
# Target sequence (P18054 whole entry, looked up): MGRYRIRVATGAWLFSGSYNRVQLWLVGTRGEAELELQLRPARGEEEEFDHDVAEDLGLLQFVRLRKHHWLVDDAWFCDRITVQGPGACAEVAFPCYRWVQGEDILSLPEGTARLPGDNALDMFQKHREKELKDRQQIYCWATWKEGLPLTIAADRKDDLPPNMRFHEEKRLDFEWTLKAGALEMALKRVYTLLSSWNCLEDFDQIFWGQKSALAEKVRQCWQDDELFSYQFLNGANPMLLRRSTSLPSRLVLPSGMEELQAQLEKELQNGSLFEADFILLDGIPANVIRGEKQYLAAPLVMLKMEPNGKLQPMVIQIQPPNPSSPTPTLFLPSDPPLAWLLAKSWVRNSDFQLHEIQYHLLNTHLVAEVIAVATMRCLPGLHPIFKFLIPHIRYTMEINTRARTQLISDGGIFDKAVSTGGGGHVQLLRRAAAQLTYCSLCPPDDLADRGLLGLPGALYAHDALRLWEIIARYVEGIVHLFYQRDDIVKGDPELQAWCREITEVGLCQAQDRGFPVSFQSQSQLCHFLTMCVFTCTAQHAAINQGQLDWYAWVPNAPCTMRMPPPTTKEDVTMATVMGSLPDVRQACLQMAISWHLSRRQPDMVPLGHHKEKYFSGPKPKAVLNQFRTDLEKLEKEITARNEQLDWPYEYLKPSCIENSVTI
#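 Hydroperoxide product was detected by ferrous iron/xylenol orange as the 573 to 405 nm absorbance ratio. Arachidonic acid at 40 uM (final) was turned over for 30 min at room temperature by 150 nM human 12hLO, pH 7.0 Hepes buffer, after 15 min compound preincubation.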
# An asterisk follows results filed as active; i = inactive; u = inconclusive; x = no result given. Shown is part of a subset that was picked to be rich in hits. Unless noted, the call rests on the fitted dose curve; in most records, active means well fitted curve in the direction sought with a large enough effect; inconclusive means small, poorly fitted or top-dose-only effect, or another doubt; inactive means no such curve, though single readings can be large; an effect the other way counts as inactive or inconclusive. Unless noted, on the % scale 0 is the no-effect control and ±100 the full control effect.
SMILES,HT1080NT lethal,IL1B secr inh,TDP1 cell CPT,TDP1 cell noCPT,HT1080 IDH1KD tx,12-LOX inh
COc1ccc(N2CCN(C(=O)C3CCCN(S(=O)(=O)c4ccc(C)cc4)C3)CC2)cc1 (stereo unspecified),2%,-2,9.2µM*,9.2µM*,7%,-10%
CNC(=O)c1ccc(CN2CCCC(CCc3ccccc3C(F)(F)F)C2)o1 (stereo unspecified),x,x,x,x,x,60%
COc1ccc2c(C)cc(SCC(=O)Nc3nsc(-c4ccccc4C)n3)nc2c1,x,x,u,15µM*,x,-7%
CCC(C(=O)Nc1ccc(C)cc1)c1ccccc1 (stereo unspecified),21%,13,1%,-12%,12%,-2%
Cc1cccc(N(C)S(=O)(=O)c2nnc(NC(=O)c3cccs3)s2)c1,x,x,-6%,u,x,-18%
CC(=O)c1c(C)[nH]c(C(=O)Nc2nccs2)c1C,-23%,20,12µM*,13µM*,u,-6%
O=C(Nc1ccccc1)c1ccc(-c2ccccc2Cl)o1,0%,-17,21µM*,18µM*,-5%,u
COc1cc2c(C#N)c(N3CCc4ccccc4C3)nc(N)c2c(N)n1,u,-54*,21µM*,21µM*,u,-6%
CSc1nc(C)c(CCC(=O)NC(C)c2ccc(F)cc2F)c(C)n1 (stereo unspecified),x,x,x,x,x,-47%
COc1ccc2c(c1)c(C(O)CN1CCC(Cc3ccccc3)CC1)c(C)n2C (stereo unspecified),-3%,-90*,u,u,-1%,u
c1ccc(CNc2nc(-c3ccoc3)nc3ccccc23)cc1,x,x,u,u,x,16µM*
NC(=O)C1CCN(c2cc(-c3noc([C@@H]4CCCN4Cc4ccc(F)c(F)c4)n3)ccn2)CC1,x,x,x,x,x,11%
Cc1sc2nc(C(C)C)nc(SCC(=O)N3CCN(C(=O)c4ccco4)CC3)c2c1C,-28%,-6,u,u,5%,-3%
O=S(=O)(c1ccc(Cl)nc1)N1CCC(Cc2ccccc2)CC1,11%,19,7%,8%,-1%,47%
Cc1cc(/C=C/C(=O)c2ccc(F)cc2)cc(C)c1O,x,x,x,x,x,45µM*
Cc1nn(Cc2c(F)c(F)c(F)c(F)c2F)c(C)c1NC(=O)c1ccc(COc2ccc(Cl)cc2Cl)o1,u,-63*,21µM*,15µM*,u,-30%
Cc1cccc(C(=O)N2CCCC(c3nn[nH]n3)C2)c1 (stereo unspecified),x,x,x,x,x,9%
COCCN1CC(CO)C2(CCN(Cc3cc(F)ccc3F)CC2)C1 (stereo unspecified),x,x,x,x,x,53%
CC(=O)N[C@H](C(=O)O)C(C)C,x,x,x,x,x,31%
CCn1cc(CNC(=O)c2cc(-c3cc(OC)ccc3OC)nc3ccccc23)c(C)n1,1%,5,u,23µM*,4%,-16%
NC(=S)NN=C(c1ccc(F)cc1)C1CC1,12%,-86*,21µM*,u,17%,-11%
Cc1nc(C)c(-c2ccc(SCC(=O)Nc3ccccc3)nn2)s1,-13%,i,23µM*,26µM*,-21%,37%
CC(=O)c1ccc(-n2nnnc2SCC(=O)Nc2cccc(NC(=O)c3ccco3)c2)cc1,-23%,17,u,u,u,12%
Cc1cc(C(=O)N2CCOc3ccc(CCC(N)=O)cc3C2)nn1C,x,x,x,x,x,22%
O=C(c1ccccc1F)N1CCN(c2ccc([N+](=O)[O-])c(N3CCOCC3)c2)CC1,11%,-20,-27%,-17%,-4%,-20%
